Assay outcomes from PubChem.
Shown are actives, neighbours in structure and some others; about 0.88% of the full set was active somewhere.
Glioma ERSR ind – ER stress response induction in glioma; U87-MG GRP78 promoter luciferase reporter, 16 h; Potency, µM, hits mostly activators; 420,000 compounds, 0.02% hits; AID 602332; further: series mostly up to about 76 µM; nearly all actives have a fitted effect of over 35% in size
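Stably transfected U87-MG glioma cells carrying a GRP78-based luciferase sensor; 16 h compound incubation. Luminescence end-point read 10 min after Bright-Glo addition at room temperature.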
pAkt inh – inhibitors of Akt phosphorylation. activity change, % for hits at 50 µM. 360,000 compounds, 0.32% hits. AID 651550. Neuro2A IGF-stimulated pAkt S473 HTRF, 20 min; stronger effect = lower value; in the data active means activity change below about -80%; inconclusive means mostly about -51% to -80%
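Neuro2A cells (4,500/well, DMEM with 0.5% FBS) were treated with compound at a single 50 µM final concentration, stimulated with 6 nM IGF for 20 min at 37 °C, and lysed. Phospho-Akt Ser473 was read by HTRF as 665/615 ratio ×10^4.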
Six1-Eya2 inh – inhibitors of human Six1/Eya2 interaction. Q15475+O00167. AlphaScreen GST-Six1/His-Eya2 binding, biochemical; stronger effect = lower value. activity change, % (test concentration not listed). 360,000 compounds, 0.56% hits. AID 651725; in the data active means activity change below about -65%; inconclusive means mostly about -30% to -63%
Target sequence (O00167 whole entry, looked up): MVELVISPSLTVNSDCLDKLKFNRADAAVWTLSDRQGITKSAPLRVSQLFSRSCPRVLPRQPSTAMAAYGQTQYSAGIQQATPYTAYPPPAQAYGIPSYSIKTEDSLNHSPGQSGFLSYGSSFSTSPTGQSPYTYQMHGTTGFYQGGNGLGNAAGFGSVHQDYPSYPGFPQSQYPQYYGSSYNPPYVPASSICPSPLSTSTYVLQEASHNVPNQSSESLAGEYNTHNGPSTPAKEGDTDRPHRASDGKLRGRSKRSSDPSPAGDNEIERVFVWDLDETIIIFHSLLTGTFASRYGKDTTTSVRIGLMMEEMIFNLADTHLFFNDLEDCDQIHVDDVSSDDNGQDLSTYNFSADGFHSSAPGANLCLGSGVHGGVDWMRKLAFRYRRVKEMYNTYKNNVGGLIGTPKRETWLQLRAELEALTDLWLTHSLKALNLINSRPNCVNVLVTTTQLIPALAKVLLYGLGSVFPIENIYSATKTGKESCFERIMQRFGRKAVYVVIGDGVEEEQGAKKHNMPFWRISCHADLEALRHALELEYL
Target sequence (Q15475 whole entry, looked up): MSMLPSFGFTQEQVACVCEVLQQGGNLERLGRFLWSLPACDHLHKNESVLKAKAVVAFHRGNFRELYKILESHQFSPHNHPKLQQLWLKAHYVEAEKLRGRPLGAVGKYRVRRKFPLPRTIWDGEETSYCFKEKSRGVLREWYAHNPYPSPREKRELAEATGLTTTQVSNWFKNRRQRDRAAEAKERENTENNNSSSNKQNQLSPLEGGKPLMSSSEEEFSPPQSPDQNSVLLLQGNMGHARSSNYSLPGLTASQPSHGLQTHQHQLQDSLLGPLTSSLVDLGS
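Compounds are tested against tagged Six1 and Eya2 proteins bridged by glutathione donor and nickel acceptor beads; after a one-hour incubation at 37 °C without light, AlphaScreen emission is recorded.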
RGS4 inhibitor – blocks human RGS4-accelerated GTP hydrolysis. AID 504845. Transcreener GDP fluorescence polarization, RGS4-accelerated GTP hydrolysis. P49798. 390,000 compounds, 0.039% hits. Potency, µM (titrated, usually from 114 µM), hits mostly inhibitors; further: nearly all actives have a fitted effect of over 75% in size
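MLSMR compounds (23 nl, pin-transferred) preincubated 10 min at room temperature with a 500nM (2x) first reagent, then RGS4 at 900nM (2x) plus Transcreener GDP mix added; fluorescence polarization (620/688 nm) read before and after 90 min at 30 °C.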
CtBP-E1A inh – CtBP/E1A binding inhibition; activity change, % (concentration not given with the values); AlphaScreen GST-E1A/His-CtBP binding, 1536-well; stronger effect = lower value; AID 651724; 340,000 compounds, 0.49% hits; in the data active means activity change below about -65%; inconclusive means mostly about -30% to -63%
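Protein mix (5X: 125 nM each GST-E1A, His-CtBP) was incubated with pinned compound 2 h at 37 deg C in dark, in 50 mM Tris pH 8.0 buffer with 300 mM NaCl. Glutathione donor and nickel acceptor beads followed; AlphaScreen signal read after 1 h.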
A number is an active result; 0 = inactive; ? = inconclusive; - = no result given; [ ] = another dose, or the depositor's remark. Unless noted, the call rests on the fitted dose curve; in most records, active means well fitted curve in the direction sought with a large enough effect; inconclusive means small, poorly fitted or top-dose-only effect, or another doubt; inactive means no such curve, though single readings can be large; an effect the other way counts as inactive or inconclusive.

SMILES | Glioma ERSR ind | pAkt inh | Six1-Eya2 inh | RGS4 inhibitor | CtBP-E1A inh
Cc1csc(NC(=O)c2ccc(Cl)cc2[N+](=O)[O-])n1 | 0 | 0 | 0 | 0 | 0
Cc1ccccc1NC(=S)N(CCN(C)C)C(C)c1ccccn1 (stereo not given) | 0 | 0 | -65 | 0 | -72
O=C(c1cccc(Cl)c1Cl)N(Cc1ccco1)Cc1cccs1 | 0 | - | - | ? | -
Cc1ccccc1C(=O)N1CCc2c(cnc(C)c2CNC(=O)CN2CCCCC2)C1 | 0 | - | - | - | -
COc1cc(/C=N/NC(=O)CN(Cc2ccco2)S(=O)(=O)c2ccccc2)ccc1O | 0 | 0 | -82 | 0 | -92
CCn1c(NCc2ccc3c(c2)OCO3)nc2ccccc21 | 0 | -106% | 0 | 0 | 0
COc1cc(NC(=O)C2CC(c3cccc(Br)c3)=NO2)cc(OC)c1OC (stereo not given) | 0 | 0 | 0 | 0 | 0
O=C1c2ccccc2C(=O)N1CNc1ccccc1 | 0 | -123% | 0 | 0 | 0
COc1cccc(NCc2nnc(SC(C(=O)N(C)C)c3ccccc3)n2C2CCCCC2)c1 (stereo not given) | 0 | - | - | - | -
CCOC(=O)C(C)Sc1nc2c(c(=O)[nH]c(=O)n2C)n1CCc1ccccc1 (stereo not given) | 0 | -103% | 0 | 0 | 0
CC(C)CNc1ncnc2oc(-c3ccco3)c(-c3ccco3)c12 | 0 | - | - | 0 | -
CCc1cc(C(=O)Nc2nc(-c3ccccn3)cs2)sc1C | 0 | 0 | ? | 0 | -67
c1ccc(OCCSc2nnnn2C2CCCCC2)cc1 | 0 | -112% | 0 | 0 | 0
COc1ccccc1CN1CCOc2ccc(C(C)(O)COc3ccccc3)cc2C1 (stereo not given) | 0 | - | - | - | -
CC(=O)N1N=C(c2ccc3nccnc3c2)CC1c1ccccc1 (stereo not given) | 0 | 0 | 0 | 0 | 0
CN[C@H](C)CCC=C(C)C | 0 | - | - | - | -
Cc1ccc(C(=O)Nc2nc(-c3ccccn3)cs2)o1 | 0 | 0 | -93 | 0 | ?
O=C(Nc1cccc(O)c1)c1cccc(S(=O)(=O)N2CCCC2)c1 | 0 | 0 | -72 | 0 | ?
Cc1ccc2ccc(C(Nc3ccccc3)c3ccc(Cl)cc3)c(O)c2n1 (stereo not given) | - | 0 | 0 | - | 0
CC(C)(C)c1ccc(C(=O)NC(=S)NNC(=O)c2cccs2)cc1 | 14µM | 0 | 0 | 0 | 0
C#CC1(OC(C)=O)CCC2C3CCC4=CC(OC(C)=O)CCC4C3CCC21C (stereo not given) | 0 | - | - | - | -
Cc1nc(C)c(CC(=O)N2CCOc3ccc(CN4CCOCC4)cc3C2)s1 | 0 | - | - | - | -
CN=Cc1sc2ccccc2c1O | 0 | 0 | 0 | 0 | 0
O=C1/C(=C/c2ccco2)SC(=S)N1c1cccnc1 | 0 | 0 | -71 | ? | 0
CC12CCC(C(=O)NCCN3CCCCC3)(CC1=O)C2(C)C (stereo not given) | 0 | -114% | 0 | 0 | 0
SMILES | Glioma ERSR ind | pAkt inh | Six1-Eya2 inh | RGS4 inhibitor | CtBP-E1A inh
CN(C)CCOC1=Cc2ccccc2Sc2ccc(Cl)cc21 | 0 | - | - | - | -
CO[C@H]1[C@H](NC(=O)c2ccco2)c2ccccc2C12CCN(Cc1cnc(N(C)C)s1)CC2 | 0 | - | - | - | -
Cc1c(C(=O)NCCc2cccnc2)cnn1-c1ncc2c(n1)-c1ccccc1CC2 | 0 | - | - | - | -
COc1cc(-c2cc(C)c3cccc(OC)c3n2)cc2c1OCCN(C(=O)CCn1nc(C)cc1C)C2 | 0 | - | - | - | -
COc1cc(OC)cc(C(=O)NCC2Cc3cccc(-c4nc(C)cnc4C)c3O2)c1 (stereo not given) | 0 | - | - | - | -
CCCCN(CCCC)C(=O)CSc1nnc(-c2cc(OC)c(OC)c(OC)c2)o1 | 0 | 0 | 0 | 0 | 0
O=C(c1cn(C2CCCN(Cc3cccc(Oc4ccccc4)c3)C2)nn1)N1CCCC1 (stereo not given) | 0 | - | - | - | -
Cn1cc(C(=O)N/N=C/c2c(O)ccc3ccccc23)ccc1=O | 0 | 0 | -89.0 | 0 | -
CCCCn1c(CCC)nc([N+](=O)[O-])c1Sc1ccc(Cl)cn1 | 0 | -114.4% | 0 | 0 | 0
Cc1cccn2c(/C=N/OCc3cccc(F)c3)c(-c3ccc(Cl)cc3)nc12 | 0 | 0 | 0 | 0 | 0
CC(=O)Nc1ccc(S(=O)(=O)NC2=C(N3CCN(c4ccc(F)cc4)CC3)C(=O)c3ccccc3C2=O)cc1 | 0 | 0 | -79 | 0 | -78
O=C(O)c1ccc(CNc2ncnc3nc[nH]c23)cc1 | - | - | - | 0 | -
CC(=O)NNC(=O)c1sc(=S)n2c1[nH]c(=O)c1sccc12 | 0 | 0 | -65 | ? | ?
N#Cc1c(=O)c2nc(NCc3ccccc3)ncc2n2ccccc12 | 0 | 0 | -66 | ? | ?
Cc1ccc2ccc3cccnc3c2n1 | 0 | 0 | ? | 0 | -90.1
CN(C)c1ccc(-c2c(C3C4C=CCCC4(C)C(=O)N3Cc3ccccc3)ccc3ccccc23)cc1 (stereo not given) | 0 | - | - | 0 | -
COc1ccc(C2C(C(=O)Nc3cc(C)on3)c3ccccc3C(=O)N2C)cc1 (stereo not given) | 0 | 0 | 0 | 0 | 0
Clc1ccc(-c2ccc(SCc3ccccn3)nn2)cc1 | 0 | 0 | 0 | 0 | 0
CCCOc1ccc(C2=NNC(c3cccs3)=Nc3ccc(OC)cc32)cc1 | 0 | -125% | 0 | 0 | 0
CNc1nc(NCc2ccc(N(C)C)cc2)c2sccc2n1 | 0 | 0 | -66.9 | - | ?
CC(=O)CSc1nc(N)c(C#N)c(-c2cccs2)c1C#N | 0 | 0 | 0 | 0 | 0
COCC(C)NCc1cc2ccc(OC)cc2nc1N1CCN(c2ccc(F)cc2)CC1 (stereo not given) | 0 | - | - | - | -
COCC(C)NC(=O)C1CC(c2cccc(Br)c2)=NO1 (stereo not given) | 0 | -111% | 0 | 0 | 0
COc1cccc(N=Nc2c(N)[nH]n3c(=O)c4c(nc23)CCCC4)c1 | 0 | 0 | -71 | 0 | 0
COc1ccc(CNC(=O)C2CCN(S(=O)(=O)c3ccc4nc5c(c(C(=O)O)c4c3)CC(C)CC5)CC2)cc1 (stereo not given) | 0 | 0 | -73 | 0 | -82
SMILES | Glioma ERSR ind | pAkt inh | Six1-Eya2 inh | RGS4 inhibitor | CtBP-E1A inh
CCOC(=O)c1sc(NC(=O)CNCc2cccnc2)c(C(=O)OCC)c1C | 0 | 0 | 0 | 0 | 0
COc1cccc(CNC(=O)c2c(OC)cc(=O)n3c2CCN(C(=O)c2cc(F)cc(F)c2)CC3)c1 | 0 | - | - | - | -
COc1ccccc1OCc1nnc(SCC(=O)Nc2ccc(C)cc2)n1C | 0 | 0 | 0 | 0 | 0
COC(=O)[C@@H]1CCCN1S(=O)(=O)Cc1ccccc1 | 0 | - | - | - | -
CC(=O)c1ccc(-c2ccc(C(=O)Nc3nc(-c4ccccn4)cs3)o2)cc1 | 0 | 0 | -69 | 0 | -79
C=CCN=c1scc(-c2ccco2)n1/N=C/c1ccc(O)c(O)c1O | 0 | 0 | -66.5 | ? | -77.8
Cc1c(C(=O)NCCN2CCC(c3ccccc3)CC2)cnn1-c1nccc(-c2cccs2)n1 | 0 | - | - | - | -
COc1cccc2c(SCC(=O)N/N=C/c3ccc(O)cc3O)cc(C)nc12 | 0 | 0 | -79 | 0 | -66
O=C(Oc1ccc(C(=S)N2CCOCC2)cc1)c1cccc(Cl)c1 | 0 | 0 | -80 | 0 | 0
Cc1cnc(-n2ncc(C(=O)N(C)C3CCOC3)c2-c2cccs2)nc1-c1ccc(F)cc1 (stereo not given) | 0 | - | - | - | -
O=C(NCCC1=CCCCC1)C(c1ccccc1)c1ccccc1 | 0 | -117.1% | 0 | 0 | 0
